From ChEMBL document CHEMBL3988442, “University of Dundee, Small-Polar-MMV Screening Library” (2021)

target: T1, Tyrosyl-tRNA synthetase, putative (Trypanosoma cruzi (strain CL Brener)) (UniProt Q4DSP6); assay: Trypanosoma cruzi tyrosyl tRNA synthetase (TcYRS) SOP; format: functional; set-up: scale not given: direction of the effect not stated beside the values; conditions: 30 µM
T1 sequence (whole entry): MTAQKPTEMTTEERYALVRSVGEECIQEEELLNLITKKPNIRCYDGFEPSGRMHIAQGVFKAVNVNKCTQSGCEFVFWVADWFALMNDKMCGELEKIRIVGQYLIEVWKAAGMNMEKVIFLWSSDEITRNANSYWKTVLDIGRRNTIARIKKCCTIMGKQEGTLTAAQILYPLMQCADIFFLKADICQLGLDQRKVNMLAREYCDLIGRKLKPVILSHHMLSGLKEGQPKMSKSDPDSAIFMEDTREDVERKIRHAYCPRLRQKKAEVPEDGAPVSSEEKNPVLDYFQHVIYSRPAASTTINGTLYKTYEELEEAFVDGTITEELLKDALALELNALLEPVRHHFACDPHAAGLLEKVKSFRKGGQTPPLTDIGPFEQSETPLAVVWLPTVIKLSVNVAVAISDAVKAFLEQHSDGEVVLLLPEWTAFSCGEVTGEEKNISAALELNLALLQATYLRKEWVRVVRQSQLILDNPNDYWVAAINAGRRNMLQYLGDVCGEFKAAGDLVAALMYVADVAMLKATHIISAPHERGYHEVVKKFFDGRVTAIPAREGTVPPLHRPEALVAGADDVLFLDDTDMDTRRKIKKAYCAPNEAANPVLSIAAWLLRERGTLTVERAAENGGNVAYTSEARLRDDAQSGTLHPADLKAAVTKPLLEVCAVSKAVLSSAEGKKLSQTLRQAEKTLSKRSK

| Structure (SMILES) | Percent Effect [%] |
| --- | --- |
| Cn1c(NCC(O)c2ccc(F)cc2F)c(C#N)c(=O)n(C)c1=O (centres undefined) | 13.9 |
| CC(CNC(=O)N1CCSCC1)Cc1cccs1 (centres undefined) | 6.1 |
| NC(=O)COc1cccc(C(=O)N2CCCC(n3ccnc3)C2)c1 (centres undefined) | 11 |
| CCC(O)CNC(=O)c1coc(COc2ccc3sc(C)nc3c2)n1 (centres undefined) | 0 |
| CCNC(=O)N1CCC2(C1)c1ccccc1S(=O)(=O)N2CCC(C)C (centres undefined) | 0 |
| Cc1ccc(C(CNCc2cnn(C(C)C)c2)N2CCOCC2)s1 (centres undefined) | 1.22 |
| COc1cccc(C(=O)Nc2cc(CC(C)C)nn2C)c1 | 14.6 |
| Cc1cc(F)ccc1CN1CCCC2(C1)OCCO2 | -3.66 |
| CCN(Cc1ccco1)C(=O)Nc1cc(C(F)(F)F)c[nH]c1=O | 13.6 |
| O=C(c1ccccc1OCC1CC1)N1CCCC(n2ccnc2)C1 (centres undefined) | 7.59 |
| Cn1nc(CNC(=O)NCc2ccc(Cl)cc2)c2c1CCOC2 | -3.85 |
| O=C(NCC(Cc1cccc(F)c1)N1CCCC1=O)c1ccccc1 (centres undefined) | 5 |
| CSCC(C)(O)CNC(=O)c1ccc(Br)cc1F (centres undefined) | 6.17 |
| CCN1CCC(c2nc3ccc(NC(C)C)cn3n2)CC1 | 11 |
| COc1ccc(Oc2cncc(C3CCCN3C(C)=O)n2)cc1 (centres undefined) | 3.9 |
| CCn1nc(C)c(CNC(=O)c2cn(CCC3CCCCN3)nn2)c1C (centres undefined) | 16.1 |
| N#Cc1ccc(N2CCN(C(=O)c3cc(C4CC4)[nH]n3)CC2)c(F)c1 | 23.2 |
| CNS(=O)(=O)c1ccc(C(=O)N2CCCC2c2ccccc2)o1 (centres undefined) | 18.5 |
| CC(=O)c1c(F)cccc1N1CCC(CS(N)(=O)=O)CC1 | 3.7 |
| Cc1ccc(CC(=O)NC(C)C(=O)N2CCS(=O)(=O)CC2)cc1 (centres undefined) | 2.44 |

| Structure (SMILES) | Percent Effect [%] |
| --- | --- |
| CCN(C(c1cccnc1)c1ccc2c(c1)CCO2)S(C)(=O)=O (centres undefined) | 8.64 |
| CCOCCCC(=O)NCCC(=O)N1CCN(c2ccccn2)CC1 | 13 |
| CCOc1ccc(C(=O)NS(=O)(=O)c2cncc(Br)c2)cc1OC | 9.76 |
| c1ncn(CC2CCCCN2Cc2noc(C3CC3)n2)n1 (centres undefined) | 21.9 |
| COC(=O)c1ccc2ccn(CC3CCCO3)c(=O)c2c1 (centres undefined) | 10 |
| CC(C)C(=O)N1CCN(C(=O)CCc2nnc(-c3ccccc3)o2)CC1 | 8.86 |
| CCNC(c1cccnc1)c1cc(C)cc(C)c1 (centres undefined) | 5.06 |
| NC(=O)C1(Cc2ccccc2-c2ccccc2)CCCN(CC2CC2)C1 (centres undefined) | 3.85 |
| CC(C(=O)Nc1cccc(N2CCCCC2)c1)n1cncn1 (centres undefined) | 23.5 |
| O=C(C1CC1)N1CCC(c2nc(O)c3c(n2)CCN(C2CCCC2)C3)C1 (centres undefined) | 6.41 |
| Cn1cc(CN2CCn3cc(CNC(=O)C4CCC4)nc3C2)cn1 | 12.5 |
| CN1N=C(C(=O)Nc2cc(F)ccc2OCC2CCCO2)CCC1=O (centres undefined) | 2.44 |
| CC(Cn1cccn1)NCc1nc(-c2cccc(Cl)c2)no1 (centres undefined) | 11.1 |
| Cn1nc(C2CCN(C(=O)Cc3cccc(F)c3)CC2)c2cccnc21 | 6.49 |
| O=C(CN1CCCC(O)C1)NC(=O)NCc1cccs1 (centres undefined) | 7.79 |
| O=C(Cn1cnnn1)N1CCCCC1Cn1cccn1 (centres undefined) | -11.4 |
| O=C(NCC1CC1)C1=NOC2(CCN(Cc3ccc4c(c3)OCO4)C2)C1 (centres undefined) | -17.5 |
| O=C(NC[C@@H]1CCCN1)c1cc(COc2cccc(C(F)(F)F)c2)[nH]n1 | 7.69 |
| CO[C@H]1CN(C(=O)c2ccc3oc(C)cc3c2)CC[C@@]12CCCO2 | -1.3 |
